Source: the supplement of paper PMC4683952
Structures can show the parent of a compound that is named as a salt. Screen size: about 1,200 compounds; about 50 (4%) showed activity. Rule as the data show it: all actives reach 1.3 or more but so do some inactives. The list comes from a sample in which actives are over-represented; it also holds similar structures and randomly drawn compounds.

The compounds below were run on Lgr5 (MarsCy1-Lgr5-EGFP, U2OS) (assay: cell-surface Lgr5 expression (SCi1 fluorescence, background-subtracted) relative to WT DMSO (fold of DMSO control); higher = more Lgr5 at the plasma membrane, active = hit call of the paper). Conditions: U2OS MarsCy1-Lgr5-EGFP stable; treatment time: overnight; 16 µM; library: Johns Hopkins Clinical Compound Library.

Compound | cell-surface Lgr5 expression
NC(CCC(=O)O)C(=O)O (racemic) [DL-Glutamic acid monohydrate] | 0.692 (inactive)
C=CC(N)CCC(=O)O (stereo unspecified) [Vigabatrin] | 1.52 (active)
NC(=O)N[C@@H](CCC(=O)O)C(=O)O [Carglumic acid (N-Carbamyl-L-Glutamic Acid)] | 1.08 (inactive)
OCc1ccccc1O[C@@H]1O[C@H](CO)[C@@H](O)[C@H](O)[C@H]1O [Salicin] | 1.17 (inactive)
c1ccc(CN(CC2=NCCN2)c2ccccc2)cc1 [Antazoline] | 1.21 (inactive)
c1ccc(CN(CC2=NCCN2)c2ccccc2)cc1 [Antazoline phosphate salt] | 1.28 (inactive)
CC(C)COCC(CN(Cc1ccccc1)c1ccccc1)N1CCCC1 (stereo unspecified) [Bepridil] | 1.31 (active)
Nc1c(Br)cc(Br)cc1CN[C@H]1CC[C@H](O)CC1 [Ambroxol hydrochloride] | 1.54 (active)
O=C1OC(c2ccc(O)cc2)(c2ccc(O[C@@H]3O[C@H](C(=O)O)[C@@H](O)[C@H](O)[C@H]3O)cc2)c2ccccc21 (stereo partly drawn) [Phenolphthalein beta-D-glucuronide sodium salt] | 1 (inactive)
NCCC[C@H](N)C(=O)O [L-Ornithine] | 0.718 (inactive)
[K+].[OH-] [Potassium hydroxide] | 1.11 (inactive)
C=CCSCC1Nc2cc(Cl)c(S(N)(=O)=O)cc2S(=O)(=O)N1 (stereo unspecified) [Althiazide] | 1.27 (inactive)
CN1C(CCl)Nc2cc(Cl)c(S(N)(=O)=O)cc2S1(=O)=O (stereo unspecified) [Methyclothiazide] | 0.905 (inactive)
NS(=O)(=O)c1cc2c(cc1Cl)NC(C(Cl)Cl)NS2(=O)=O (stereo unspecified) [Trichlormethiazide] | 1.44 (active)
CNCC(O)c1ccc(OC(=O)C(C)(C)C)c(OC(=O)C(C)(C)C)c1 (stereo unspecified) [Dipivefrin HCl] | 1.42 (active)
CNC[C@H](O)c1cccc(O)c1 [L-Phenylephrine hydrochloride] | 0.598 (inactive)
CC(C)(C)NCC(O)c1ccc(O)c(CO)c1 (stereo unspecified) [Albuterol (Salbutamol)] | 1.22 (inactive)
CCC(C)C(C(=O)OCC[N+](C)(CC)CC)c1ccccc1 (stereo unspecified) [Valethamate bromide] | 1.1 (inactive)
CCN(CC)C(=S)S [Ditiocarb (Diethyldithiocarbamic acid sodium, thiocarb)] | 1.05 (inactive)
CCN(CC)CCCC(C)Nc1ccnc2cc(Cl)ccc12 (stereo unspecified) [Chloroquine diphosphate salt] | 1.53 (inactive)
CCN(CC)Cc1cc(Nc2ccnc3cc(Cl)ccc23)ccc1O [Amodiaquin] | 1.47 (inactive)
O=C(OCC(O)CO)c1ccccc1Nc1ccnc2cc(Cl)ccc12 (stereo unspecified) [Glafenine] | 1.63 (active)
CN(CCO)CC(O)Cn1cnc2c1c(=O)n(C)c(=O)n2C (stereo unspecified) [Xanthinol niacinate (Xanthinol Nicotinate)] | 1.05 (inactive)
O=Cc1cc(Br)cc(Br)c1O [3,5-Dibromosalicylaldehyde] | 1.17 (inactive)
CNCCCC1c2ccccc2C=Cc2ccccc21 [Protriptyline] | 0.38 (inactive)
CNCCCN1c2ccccc2CCc2ccccc21 [Desipramine] | 1 (inactive)

Compound | cell-surface Lgr5 expression
CNCCCC12CCC(c3ccccc31)c1ccccc12 [Maprotiline] | 1.32 (active)
COc1cc(C2Oc3cc([C@H]4Oc5cc(O)cc(O)c5C(=O)[C@@H]4O)ccc3OC2CO)ccc1O (stereo partly specified) [Silibinin (Silybin)] | 1.23 (inactive)
COc1cc(C2Oc3cc([C@H]4Oc5cc(O)cc(O)c5C(=O)[C@@H]4O)ccc3OC2CO)ccc1O (stereo partly specified) [Silibinin] | 1.08 (inactive)
Oc1c(Cl)cc(Cl)c2cccnc12 [Chloroxine (5,7-Dichloro-8-hydroxyquinoline)] | 0.97 (inactive)
Cc1c(N(C)C)c(=O)n(-c2ccccc2)n1C [Aminopyrine (4 Dimethylamino antipyrene)] | 0.932 (inactive)
Cc1c(N(C)C)c(=O)n(-c2ccccc2)n1C [Aminopyrine (4-Dimethylamino-antipyrine)] | 1.14 (inactive)
Cc1cc(OS(=O)(=O)O)c2ccccc2c1OS(=O)(=O)O [Menadiol disulfate disodium salt trihydrate] | 0.856 (inactive)
O=C(O)c1cc(S(=O)(=O)O)ccc1O [Sulfosalicylic acid (5-Sulfosalicylic acid dihydrate)] | 1.11 (inactive)
CCC(NC(C)C)C(O)c1ccc(O)c(O)c1 (stereo unspecified) [Isoetharine mesylate] | 1.19 (inactive)
NC[C@H](O)c1ccc(O)c(O)c1 [Norepinephrine] | 1.26 (inactive)
CNC[C@H](O)c1ccc(O)c(O)c1 [Epinephrine] | 1.57 (inactive)
NC[C@H](O)c1ccc(O)c(O)c1 [Arterenol (Norepinephrine)] | 1.3 (active)
Cc1ncc(CO)c(CN)c1O [Pyridoxamine, Dihydrochloride] | 1.02 (inactive)
Cc1ncc(CO)c(CN)c1O [Pyridoxamine dihydrochloride] | 0.999 (inactive)
CCCCc1nc(Cl)c(CO)n1Cc1ccc(-c2ccccc2-c2nnn[nH]2)cc1 [Losartan] | 0.915 (inactive)
C[C@@H]1[C@H](O)[C@@H](C)/C=C/C=C/C=C/C=C/C=C/C=C/C=C/[C@H](O[C@@H]2O[C@H](C)[C@@H](O)[C@H](N)[C@@H]2O)C[C@@H]2O[C@](O)(C[C@@H](O)C[C@@H](O)[C@H](O)CC[C@@H](O)C[C@@H](O)CC(=O)O[C@H]1C)C[C@H](O)[C@H]2C(=O)O [Amphotericin B] | 0.802 (inactive)
C[C@@H]1CCC[C@H](C)N1NC(=O)c1ccc(Cl)c(S(N)(=O)=O)c1 [Clopamide] | 1.3 (inactive)
CC(=O)OCC(=O)[C@@]12OC(C)(C)O[C@@H]1C[C@H]1[C@@H]3CCC4=CC(=O)C=C[C@]4(C)[C@@]3(F)[C@@H](O)C[C@@]12C [Triamcinolone acetonide acetate] | 1.26 (inactive)
CC(=O)OCC(=O)[C@@]1(OC(C)=O)[C@@H](C)C[C@H]2[C@@H]3C[C@H](F)C4=CC(=O)C=C[C@]4(C)[C@@]3(F)[C@@H](O)C[C@@]21C [Diflorasone diacetate] | 1.67 (active)
CCCC(=O)O[C@]1(C(=O)COC(C)=O)CC[C@H]2[C@@H]3C[C@H](F)C4=CC(=O)C=C[C@]4(C)[C@@]3(F)[C@@H](O)C[C@@]21C | 1.57 (active)
CC(=O)O[C@]1(C(C)=O)CC[C@H]2[C@@H]3C[C@H](C)C4=CC(=O)C=C[C@]4(C)[C@@]3(F)[C@@H](O)C[C@@]21C [Fluorometholone acetate] | 1.31 (active)
CC(=O)OCC(=O)[C@@]12OC(C)(C)O[C@@H]1C[C@H]1[C@@H]3C[C@H](F)C4=CC(=O)C=C[C@]4(C)[C@@]3(F)[C@@H](O)C[C@@]12C [Fluocinolone acetonide 21-acetate] | 1.6 (active)
CC(=O)O[C@]1(C(C)=O)CC[C@H]2[C@@H]3C[C@H](C)C4=CC(=O)CC[C@]4(C)[C@H]3CC[C@@]21C [Medroxyprogesterone acetate] | 1.2 (inactive)
CCCC(=O)O[C@]1(C(=O)CCl)[C@H](C)C[C@@H]2[C@@H]3CCC4=CC(=O)C=C[C@]4(C)[C@]3(F)C(=O)C[C@@]21C [Clobetasone butyrate] | 1 (inactive)
CC(=O)O[C@]1(C(C)=O)CC[C@H]2[C@@H]3C=C(Cl)C4=CC(=O)[C@@H]5C[C@@H]5[C@]4(C)[C@H]3CC[C@@]21C [Cyproterone acetate] | 1.25 (inactive)
